Laboratory results as given in PubChem BioAssay AID1611 (NINDS Approved Drug Screening Program, 2009).

experiment: HSE-luciferase reporter activators – cell-based (AID 1611); settings: human cells, HSE-luciferase heat shock reporter; stronger effect = higher value

Compound	fold change
CN(C)[C@@H]1C(=O)C(C(N)=O)=C(O)[C@@]2(O)C(=O)C3=C(O)c4c(O)cccc4[C@@](C)(O)[C@H]3[C@H](O)[C@@H]12	1.27
CC(CCc1ccccc1)NC(C)C(O)c1ccc(O)cc1 (centres undefined)	1.23
C[C@H]1O[C@@H](O[C@H]2[C@@H](O)C[C@H](O[C@H]3[C@@H](O)C[C@H](O[C@H]4CC[C@]5(C)C6CC[C@]7(C)[C@@H](C8=CC(=O)OC8)CC[C@]7(O)C6CC[C@@H]5C4)O[C@@H]3C)O[C@@H]2C)C[C@H](O)[C@@H]1O (some centres undefined)	78
[N-]=[N+]=CC(=O)OCC(N)C(=O)O (centres undefined)	1.29
C=CCN1CC[C@]23c4c5ccc(O)c4OC2C(=O)CC[C@@]3(O)[C@H]1C5 (some centres undefined)	1.1
Clc1ccc(COC(Cn2ccnc2)c2ccc(Cl)cc2Cl)c(Cl)c1 (centres undefined)	0.8
CCC1(CC)C(=O)C=CNC1=O	1.24
Clc1ccc(CSC(Cn2ccnc2)c2ccc(Cl)cc2Cl)cc1 (centres undefined)	0.83
CC[C@@H]1/C=C/C=C/C[C@H](C)[C@@H](O)[C@](C)(O)C(=O)[C@H](C)[C@@H](O)[C@H](C)C(=O)[C@H](C)[C@@H](O)[C@H](C)/C=C/C(=O)O[C@H]2[C@@H](C)[C@@H](CC1)O[C@@]1(CC[C@@H](C)[C@@H](C[C@H](C)O)O1)[C@@H]2C	1.06
CNC1(c2ccccc2Cl)CCCCC1=O (centres undefined)	1.39
Cc1cc2c(C(C)C)c(O)c(O)c(C=O)c2c(O)c1-c1c(C)cc2c(C(C)C)c(O)c(O)c(C=O)c2c1O	0.95
Clc1ccc(COC(Cn2ccnc2)c2ccc(Cl)cc2Cl)cc1 (centres undefined)	1.04
NCC(O)c1ccc(O)cc1 (centres undefined)	1.61
CC(=O)[O][Hg][c]1ccccc1	1.14
CCCCCCCCCCCCCCCC[N+](C)(C)C	0.93
N#C/C(=C\c1ccc(O)cc1)C(=O)O	1.34
O=P1(N(CCCl)CCCl)NCCCO1 (centres undefined)	0.79
CN(C)[C@@H]1C(=O)C(C(N)=O)=C(O)[C@@]2(O)C(=O)C3=C(O)c4c(O)ccc(Cl)c4[C@@](C)(O)[C@H]3C[C@@H]12	0.9
CC(=O)C1=C(O)C2C3c4c[nH]c5cccc(c45)CC3C(C)(C)N2C1=O (centres undefined)	1.11
C=C[C@H]1CN2CC[C@H]1C[C@@H]2[C@H](O)c1ccnc2ccccc12	1.18

Compound	fold change
N#CC(O[C@@H]1O[C@H](CO[C@@H]2O[C@H](CO)[C@@H](O)[C@H](O)[C@H]2O)[C@@H](O)[C@H](O)[C@H]1O)c1ccccc1 (some centres undefined)	0.7
CNC(C)C(O)c1ccccc1 (centres undefined)	0.96
C[C@@H]([C@H](O)c1ccccc1)N(C)C	1.08
CC(=O)OC1CN2CCC1CC2 (centres undefined)	0.77
CNC(C)(C)Cc1ccccc1	1.1
O=c1[nH]oc2c1CCNC2	1.02
NC(=O)CN1CCCC1=O	0.86
CC1[C@H](C)OC(=O)CC(O)CC(O)CC(O)CCC(O)C(O)C[C@]2(O)CC(O)C(C(=O)O)C(CC(OC3O[C@H](C)[C@@H](O)[C@H](N)[C@@H]3O)/C=C/C=C/C=C/C=C/CC/C=C/C=C/[C@H](C)[C@H]1O)O2 (some centres undefined)	1.2
C[C@H](N)[C@H](O)c1ccc(O)c(O)c1	1.53
CCCCC[C@H]1C(=O)O[C@H](C)[C@H](NC(=O)c2cccc(NC=O)c2O)C(=O)O[C@@H](C)[C@@H]1OC(=O)CC(C)C	0.64
NCC(CC(=O)O)c1ccc(Cl)cc1 (centres undefined)	1.37
CC(=O)OCC1=C(C(=O)O)N2C(=O)[C@@H](NC(=O)CCCC(N)C(=O)O)C2SC1 (some centres undefined)	0.85
CC(=O)Nc1cc([As](=O)(O)O)ccc1O	0.73
COc1ccc2c(c1OC)C(=O)O[C@H]2[C@H]1c2cc3c(cc2CCN1C)OCO3	0.8
O=[N+]([O-])c1cc(O)c(O)c([N+](=O)[O-])c1	0.87
C#CC1(O)CCC2C3CCC4=CC(=O)CCC4(C)C3CCC21C (centres undefined)	0.91
CCN1C[C@@]2(COC)C3[C@@H](OC)[C@H]4[C@@H]1[C@]3(C(OC)C[C@H]2O)C1C[C@@]2(O)[C@H](OC(=O)c3ccccc3)C1[C@]4(OC(C)=O)[C@@H](O)[C@@H]2OC (some centres undefined)	0.98
C[C@@H]1C[C@@H]([C@H](O)CC2CC(=O)NC(=O)C2)C(=O)[C@@H](C)C1	0.84
COc1cc([C@@H]2c3cc4c(cc3[C@H](O)[C@H]3COC(=O)[C@H]23)OCO4)cc(OC)c1OC	0.57
